Assay [1] can be described thus: qHTS of pediatric cancer cell lines to identify multiple opportunities for drug repurposing: Primary screen for BT-37 cells (AID 1347094). Also: potency is read from the fitted curve at half-maximal effect. Summed up: (§1)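 Following a 5-hour attachment period, cells at 500-1,000/well received compounds and were cultured for 48 hours. CellTiter-Glo was added and luminescence read to estimate viable, metabolically active cells.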
(In general: In qHTS, concentration-response curves come from the screen itself.)

A short description of assay [2]: qHTS of pediatric cancer cell lines to identify multiple opportunities for drug repurposing: Primary screen for Saos-2 cells (AID 1347097). Also: nearly all actives have a fitted effect of over 40% in size. Also: potency is read from the fitted curve at half-maximal effect. Summed up: as §1
Assay [3] can be described thus: qHTS of pediatric cancer cell lines to identify multiple opportunities for drug repurposing: Primary screen for SK-N-SH cells (AID 1347098). Also: nearly all actives have a fitted effect of over 65% in size. Also: potency is read from the fitted curve at half-maximal effect. The procedure, abridged: (§2)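 Cells (500-1,000/well) rested 5 h, then received compounds for 48 h; metabolically active cells were measured by CellTiter-Glo luminescence. Final concentrations spanned up to 46 µM (MIPE, 11-point) or 0.59 nM-46 µM (NPC, 8-point) in primary screens, 11-point in follow-ups.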

A short description of assay [4]: qHTS of pediatric cancer cell lines to identify multiple opportunities for drug repurposing: Primary screen for NB1643 cells (AID 1347099). Also: nearly all actives have a fitted effect of over 50% in size. Also: potency is read from the fitted curve at half-maximal effect. The procedure, abridged: as §1
A short description of assay [5]: qHTS of pediatric cancer cell lines to identify multiple opportunities for drug repurposing: Primary screen for LAN-5 cells (AID 1347100). Also: potency is read from the fitted curve at half-maximal effect. Summed up:
(§3)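 Cells (500-1,000/well) in growth media were settled 5 h at 37 degrees C, then given compounds for 48 h. Viability was read as CellTiter-Glo luminescence. Primary runs used MIPE at 11 points (0.78 nM-46 µM) and NPC at 8 points (0.59 nM-46 µM); follow-ups used 11 points.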

Assay [6] can be described thus: qHTS of pediatric cancer cell lines to identify multiple opportunities for drug repurposing: Primary screen for RD cells (AID 1347104). Also: nearly all actives have a fitted effect of over 55% in size. Also: potency is read from the fitted curve at half-maximal effect. The procedure, abridged: as §1
The nature of assay [7]: qHTS of pediatric cancer cell lines to identify multiple opportunities for drug repurposing: Primary screen for Rh41 cells (AID 1347108). Also: nearly all actives have a fitted effect of over 70% in size. Also: potency is read from the fitted curve at half-maximal effect. The procedure, abridged: as §1
Assay [8] can be described thus: qHTS of pediatric cancer cell lines to identify multiple opportunities for drug repurposing: Primary screen for U-2 OS cells (AID 1347096). Also: nearly all actives have a fitted effect of over 50% in size. Also: potency is read from the fitted curve at half-maximal effect. Summed up:
as §3

Assay [9] is described as follows: qHTS of pediatric cancer cell lines to identify multiple opportunities for drug repurposing: Primary screen for BT-12 cells (AID 1347101). Also: nearly all actives have a fitted effect of over 25% in size. Also: potency is read from the fitted curve at half-maximal effect. The procedure, abridged:
as §2

Assay [10] is described as follows: qHTS of pediatric cancer cell lines to identify multiple opportunities for drug repurposing: Primary screen for Rh18 cells (AID 1347102). Also: nearly all actives have a fitted effect of over 65% in size. Also: potency is read from the fitted curve at half-maximal effect. Summed up:
as §3

Assay [11] is described as follows: qHTS of pediatric cancer cell lines to identify multiple opportunities for drug repurposing: Primary screen for MG 63 (6-TG R) cells (AID 1347105). Also: nearly all actives have a fitted effect of over 50% in size. Also: potency is read from the fitted curve at half-maximal effect. Summed up: as §1
Assay [12] in a line: qHTS of pediatric cancer cell lines to identify multiple opportunities for drug repurposing: Primary screen for control Hh wild type fibroblast cells (AID 1347106).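 Also: series mostly up to about 46 µM; a drop in luminescence marks cytotoxicity and a rise apparent proliferation; nearly all actives have a fitted effect of over 55% in size.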 Summed up: as §3
Assay [13] in a line: qHTS of pediatric cancer cell lines to identify multiple opportunities for drug repurposing: Primary screen for NB-EBc1 cells (AID 1347095). Also: potency is read from the fitted curve at half-maximal effect. The procedure, abridged:
as §1

A short description of assay [14]: qHTS of pediatric cancer cell lines to identify multiple opportunities for drug repurposing: Primary screen for OHS-50 cells (AID 1347103). Also: nearly all actives have a fitted effect of over 40% in size. Also: potency is read from the fitted curve at half-maximal effect. The procedure, abridged:
as §2

The nature of assay [15]: qHTS of pediatric cancer cell lines to identify multiple opportunities for drug repurposing: Primary screen for Rh30 cells (AID 1347107). Also: series mostly up to about 46 µM; nearly all actives have a fitted effect of over 75% in size. Summed up: as §3
A short description of assay [16]: qHTS of pediatric cancer cell lines to identify multiple opportunities for drug repurposing: Confirmatory screen for NB1643 cells (AID 1347109). Also: nearly all actives have a fitted effect of over 45% in size. Also: potency is read from the fitted curve at half-maximal effect. The procedure, abridged: as §3
The nature of assay [17]: qHTS of pediatric cancer cell lines to identify multiple opportunities for drug repurposing: Confirmatory screen for A673 cells (AID 1347110).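 Also: potency is read from the fitted curve at half-maximal effect; cells exposed to compound for 48 h before the viability read; nearly all actives have a fitted effect of over 65% in size.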 The procedure, abridged: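 qHTS titration format: primary MIPE 0.78 nM-46 µM (11 pts), NPC 0.59 nM-46 µM; confirmation 11 pts. 48 h, CTG luminescence.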
Assay [18] can be described thus: qHTS of pediatric cancer cell lines to identify multiple opportunities for drug repurposing: Confirmatory screen for SK-N-MC cells (AID 1347111).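 Also: potency is read from the fitted curve at half-maximal effect; cells exposed to compound for 48 h before the readout; nearly all actives have a fitted effect of over 70% in size.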 Summed up: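 Metabolically active cells were quantified by ATP-dependent luminescence (CellTiter-Glo, 15 min at room temperature) following 48 h treatment. Cells had been plated at 500-1,000 per well and settled for 5 h beforehand.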

Assay [19] in a line: qHTS of pediatric cancer cell lines to identify multiple opportunities for drug repurposing: Confirmatory screen for BT-12 cells (AID 1347112). Also: nearly all actives have a fitted effect of over 55% in size. Also: potency is read from the fitted curve at half-maximal effect. The procedure, abridged:
as §3

A short description of assay [20]: qHTS of pediatric cancer cell lines to identify multiple opportunities for drug repurposing: Confirmatory screen for LAN-5 cells (AID 1347113). Also: nearly all actives have a fitted effect of over 65% in size. Also: potency is read from the fitted curve at half-maximal effect. The procedure, abridged:
as §3

SMILES strings stand for the structures. Inconclusive results are not listed. Calls of active or inactive are those of the source. Calls follow the shape of the dose curve; as a rule, active = well fitted curve in the direction sought with a large enough effect; inconclusive = small, poorly fitted or top-dose-only effect, or another doubt; inactive = no such curve, though single readings can be large; an effect the other way counts as inactive or inconclusive.

On to `C=CC(=O)Nc1cc(NC(=O)c2ccc(C)c(NC(=O)c3ccno3)c2)cc(C(F)(F)F)c1`, for which the Potency in assay [1] is 27.3 µM (active); in [2] it was 18.7 µM (active); in assay [3], 24.1 µM (active); in [4], 18.7 µM (active); in assay [5], 16.6 µM (active); in assay [6] it was 33.2 µM (active). In [7], the Potency was 20.9 µM (active).
Consider `CCCCCCCCCCCCc1ccc(S(=O)(=O)Nc2nncs2)cc1`, for which the Potency entry in assay [1], in assay [8], in assay [4], in assay [5], in [9] and in [10] was “inactive” each time. Besides, the Potency result in assay [6], in assay [11] and in assay [12] was “inactive” in each case. Moreover, the Potency in assay [2] is 18.7 µM (active).
Take `Nc1ccn(C2CO[C@H](CO)O2)c(=O)n1` (stereo not given in full): the Potency entry in assay [13], in assay [8], in [2], in assay [3], in assay [4] and in [5] was “inactive” in each case. For the same molecule, the Potency entry in assay [9], in assay [10], in [14], in assay [6], in [12] and in assay [15] was “inactive” in each case. Further, the Potency entry in assay [7] was “inactive”.
Turning to `Cc1cnn(C)c1C(=O)Nc1cc(Nc2ccc3c(C=Cc4ccccn4)n[nH]c3c2)ccc1F`, the Potency in [1] is 24.3 µM (active); in [2] it was 20.9 µM (active); in assay [4] it was 14.8 µM (active); in assay [5], 14.8 µM (active); in assay [9], 10.9 µM (active); in assay [14], 38.5 µM (active). Also, the Potency in assay [6] was 18.7 µM (active). For the same molecule, the Potency entry in assay [12] was “inactive”.
Take `C[C@@]12C(=O)OC(=O)[C@@]1(C)C1CCC2O1`: the Potency in assay [13] is 2.35 µM (active); in assay [2] it was 2.96 µM (active); in [3], 3.83 µM (active); in [4], 1.48 µM (active); in assay [5] it was 2.35 µM (active); in assay [9], 8.63 µM (active). Moreover, the Potency is 1.87 µM (active) in assay [10]; 2.43 µM (active) in [14]; 1.87 µM (active) in [11]; 3.72 µM (active) in assay [7]; 3.29 µM (active) in [16]; 9.27 µM (active) in assay [17]. The Potency in [18] was 6.57 µM (active); in assay [19], 8.27 µM (active). For the same molecule, the Potency entry in assay [8] is “inactive”.
On to `Cn1cnc2c(F)c(Nc3ccc(Br)cc3F)c(C(=O)NOCCO)cc21`, for which the Potency entry in [1], in assay [2], in assay [4], in assay [10], in assay [14] and in [11] was “inactive” throughout. Moreover, the Potency entry in [12], in assay [15] and in assay [7] was “inactive” throughout.
`O=C(CN1C(=O)C2(CCCC2)NC[C@H]1c1cc(F)cc(F)c1)Nc1ccc2c(c1)C[C@@]1(C2)C(=O)Nc2ncccc21`: the Potency entry in [13], in assay [8], in [2], in assay [3], in assay [4] and in assay [5] was “inactive” throughout. Besides, the Potency entry in assay [9], in assay [10], in assay [14], in assay [6], in [11] and in assay [12] was “inactive” in each case. For the same molecule, the Potency result in [15] and in assay [7] was “inactive” each time.
Consider `CCCCCCCN(CC)CCCC(O)c1ccc(NS(C)(=O)=O)cc1` (stereo not given), for which the Potency entry in [1], in assay [8], in assay [3], in assay [4], in assay [9] and in [6] was “inactive” each time. Further, the Potency result in assay [11], in [12], in assay [15] and in [7] was “inactive” throughout.
With `C=Cc1c(C)c2cc3nc(cc4[nH]c(cc5nc(cc1[nH]2)C(C)=C5CCC(=O)O)c(CCC(=O)OC)c4C)[C@@]1(C)C3=CC=C(C(=O)OC)[C@H]1C(=O)OC`, the Potency in assay [1] was 0.0769 µM (active); in assay [8], 0.372 µM (active); in assay [2], 4.69 µM (active); in assay [3], 0.121 µM (active); in assay [5], 0.0526 µM (active); in assay [9] it was 0.344 µM (active). Further, the Potency in [14] was 0.769 µM (active); in [6] it was 0.105 µM (active); in assay [11], 1.18 µM (active); in assay [7], 0.0743 µM (active). The Potency entry in [15], in [16] and in assay [19] was “inactive” throughout.
Turning to `C[C@]12C=CC(=O)N[C@@H]1CC[C@H]1[C@H]3CC[C@@H](C(=O)Nc4cc(C(F)(F)F)ccc4C(F)(F)F)[C@@]3(C)CC[C@@H]12`, the Potency result in assay [1], in assay [8], in assay [3], in assay [5], in assay [9] and in assay [10] was “inactive” each time. Further, the Potency result in assay [6], in assay [11], in assay [12] and in assay [15] was “inactive” each time. Moreover, the Potency in [2] was 16.6 µM (active).
Consider `CCC[C@H]1C[C@H](C(=O)N[C@@H]([C@@H]2O[C@@H](SC)[C@@H](O)[C@@H](O)[C@@H]2O)[C@H](C)Cl)N(C)C1`, for which the Potency entry in assay [13], in [8], in assay [2], in assay [3], in assay [4] and in [5] was “inactive” in each case. The Potency entry in [9], in assay [10], in assay [14], in assay [6], in [11] and in assay [12] was “inactive” each time. In addition, in assay [7], the Potency result is “inactive”.
For `Nc1ncn([C@@H]2O[C@H](CO)[C@@H](O)[C@@H]2O)c(=O)n1`, the Potency in [1] was 10.9 µM (active); in assay [13] it was 16.6 µM (active); in assay [4] it was 4.69 µM (active); in [5], 5.26 µM (active); in [9], 5.44 µM (active); in assay [14] it was 15.3 µM (active). Further, the Potency in assay [6] is 5.9 µM (active); in assay [16] it was 16.5 µM (active); in assay [17] it was 5.85 µM (active); in assay [18], 16.5 µM (active); in assay [19], 18.5 µM (active); in [20] it was 16.5 µM (active). Besides, the Potency entry in assay [11] is “inactive”.
`O=C(NC1CC1)c1cccc(-c2ccc3c(NC(=O)C4CC4)n[nH]c3c2)c1`: the Potency in assay [1] is 3.43 µM (active); in assay [2], 2.96 µM (active); in assay [3], 1.71 µM (active); in assay [4], 0.935 µM (active); in assay [5] it was 2.09 µM (active); in assay [9] it was 3.85 µM (active). Also, the Potency in assay [10] is 2.96 µM (active); in assay [14] it was 3.85 µM (active); in [11] it was 1.48 µM (active); in assay [7], 2.96 µM (active); in [17] it was 4.14 µM (active); in assay [18], 8.27 µM (active). The Potency entry in assay [15] and in [20] was “inactive” each time.

Values taken from PubChem BioAssay (NCATS).
